# Results reported in PubChem BioAssay AID765 (NMMLSC, 2007).
# The source made the active and inactive calls. Rule as the data show it: active = inhibition above about 31%; inactive = the rest.
# Molecular target: N-formyl peptide receptor 2 (Homo sapiens) (UniProt P25090)
# Test: human FPR2 ligand displacement single-point screen – cell-based, flow cytometry, single concentration (AID 765)
# Settings: FPRL1-expressing cells, fluorescent ligand binding inhibition, hits give high values; at 5.1 µM unless noted
# Chain of N-formyl peptide receptor 2 (Homo sapiens) (P25090 whole entry, looked up): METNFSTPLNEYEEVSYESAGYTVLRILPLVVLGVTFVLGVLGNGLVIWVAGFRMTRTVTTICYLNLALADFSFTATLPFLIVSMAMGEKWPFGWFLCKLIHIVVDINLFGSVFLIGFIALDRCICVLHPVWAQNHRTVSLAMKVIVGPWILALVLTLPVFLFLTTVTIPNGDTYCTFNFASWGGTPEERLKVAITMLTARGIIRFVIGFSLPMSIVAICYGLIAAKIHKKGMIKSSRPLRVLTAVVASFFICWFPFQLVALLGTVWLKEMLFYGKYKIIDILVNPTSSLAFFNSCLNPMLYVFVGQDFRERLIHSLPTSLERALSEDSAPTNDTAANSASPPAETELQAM
row,Structure (SMILES),inhibition
1,Cc1ccc(-c2cc(C(F)F)nc(N3CCN(c4cccc(Cl)c4)CC3)n2)cc1,-3.5% [at 5.4 µM] (inactive)
2,COc1ccccc1N1CCN(c2nc(-c3ccc(F)cc3)cc(C(F)(F)F)n2)CC1,-8.4% (inactive)
3,Fc1ccc(-c2cc(C(F)(F)F)nc(N3CCN(C(c4ccccc4)c4ccccc4)CC3)n2)cc1,-9.4% [at 4.5 µM] (inactive)
4,COc1ccc(-c2cn3cccnc3n2)cc1NC(=O)c1ccccc1Cl,19% [at 5.9 µM] (inactive)
5,O=C(O)C1CC=CCC1C(=O)N1CCN(c2nc(-c3ccccc3Cl)c3cc(Br)ccc3n2)CC1 (configuration not stated),-6.7% [at 4 µM] (inactive)
6,FC(F)(F)c1nc(N2CCN(Cc3ccccc3)CC2)nc2c1CCCCC2,11.8% [at 5.7 µM] (inactive)
7,COc1ccc(-c2cn3cccnc3n2)cc1NC(=O)C1CCCCC1,1.2% [at 6.3 µM] (inactive)
8,COc1ccc(-c2cn3cccnc3n2)cc1NC(=O)c1cccc(Br)c1,0.7% [at 5.3 µM] (inactive)
9,COc1ccc(-c2cc(C(F)(F)F)nc(N3CCN(C(c4ccccc4)c4ccccc4)CC3)n2)cc1OC,25.4% [at 4.2 µM] (inactive)
10,COc1ccc(-c2cn3cccnc3n2)cc1NC(=O)C(C)C,25.1% [at 7.2 µM] (inactive)
11,O=C(c1ccc(Cl)cc1)N1CCN(c2nc(-c3ccccc3)c3ccccc3n2)CC1,1.6% [at 5.2 µM] (inactive)
12,O=C(O)CCC(=O)N1CCN(c2nc(-c3ccccc3)c3ccccc3n2)CC1,-3.2% [at 5.7 µM] (inactive)
